# Data: PubChem BioAssay
# Assay: binders from COS7 lysate, DM2A8 probe, primary screen, torsin A project, cell lysate, small-molecule microarray, fluorescence 635/667 (AID 1065)
# Conditions: higher = more signal, COS7 lysate expressing mutant human TOR1A
row,Compound,composite z-score
1,CN1C(=O)[C@@]2(CCS(=O)(=O)c3ccccc3)N=C(c3ccc(OCCCO)cc3)O[C@H]2c2ccccc21,0.394
2,CC(C)C(=C=CC[C@@H](O)c1ccccc1OCCO)C[C@@H](O)COCc1ccccc1,0.399
3,COc1ccc(C(O)C2C=CC3C(=O)N(Cc4ccccc4)C(=O)C3N2n2cnnc2)c2ccccc12 (stereo not given),1.07
4,CCOC(=O)C[C@H]1[C@H](OC(=O)c2ccccc2-c2ccccc2)[C@@H](NC(=O)CC(C)C)c2cc(OCCCO)ccc2N1C(=O)c1ccc2ccccc2n1,0.257
5,C=CC[C@H](OC(=O)Nc1ccc(OC)cc1)c1ccc(O)c2ccccc12,0.38
6,COc1ccc(C(O)C2C=CC3C(=O)N(c4ccccc4)C(=O)C3N2Nc2ccccc2)cc1OCc1ccccc1 (stereo not given),0.748
7,O=C1NC(=O)C2C1C=CC(C(O)c1cc(C(F)(F)F)cc(C(F)(F)F)c1)N2Nc1ccc(Cl)cc1Cl (stereo not given),0.623
8,C=CCC(OC(C)=O)[C@@H]1[C@@H](N(Cc2cc3ccccc3o2)C(=O)Cc2ccc(F)cc2)c2cc(OCCCO)ccc2N1C(=O)c1ccc2ccccc2n1 (stereo not given in full),0.337
9,COCCOC(=O)N1C(=O)[C@@]2(c3cc(C#CC4=CCCCC4)ccc31)[C@H](c1ccc(O)cc1)N1[C@H](c3ccccc3)[C@H](c3ccccc3)OC(=O)[C@H]1[C@@H]2C(=O)Nc1nc2ccccc2s1,0.441
10,COCCOC(=O)N1C(=O)[C@@]2(c3cc(C#CC4(O)CCCCCC4)ccc31)[C@H](C(N)=O)[C@H]1C(=O)O[C@H](c3ccccc3)[C@H](c3ccccc3)N1[C@@H]2c1ccc(O)cc1,0.516
11,COC(=O)[C@H](Cc1ccccc1)N1CC(/C=C/C2CC2)=C[C@@H]1[C@@H](O)Cc1ccccc1,0.0784
12,C=C(/C(=C/C[C@@H](OC(=O)c1ccncc1)c1ccccc1OCCO)c1cc(C(=O)OC)ccc1OC)C(C)C,0.584
13,COc1cc(CO)cc(I)c1O[C@H]1C=C(C(=O)NCCO)C[C@@H](N(Cc2ccc(F)cc2)C(=O)C2CCCO2)[C@@H]1O (stereo not given in full),0.114
14,NC(=O)NCC#Cc1ccc2c(c1)[C@]1(C(=O)N2)[C@H](c2ccc(O)cc2)N2[C@H](c3ccccc3)[C@H](c3ccccc3)OC(=O)[C@H]2[C@@H]1C(=O)Nc1nc2ccccc2s1,0.21
15,CCOC(=O)C1=CC[C@@H](c2cc(Cl)ccc2Cl)N(S(=O)(=O)c2ccc(C)cc2)[C@H]1c1ccc(OC)cc1,0.0025
16,COc1ccc(NN2C(C(O)c3ccccn3)C=CC3C(=O)N(C4CCCCC4)C(=O)C32)cc1 (stereo not given),-0.287
17,COc1ccc([Si](C)(C)[C@H]2[C@H](CCO)O[C@@]3(C(=O)N(Cc4cccc(N5CCCCC5=O)c4)c4ccccc43)[C@@H]2C)cc1,0.154
18,CCCC[C@@H]1C[C@H]1[C@@H](NC(=O)c1cccnc1)c1ccc(-c2ccccc2)cc1,-0.242
19,C=CCNC(=O)[C@@H]1[C@H]2C(=O)O[C@H](c3ccccc3)[C@H](c3ccccc3)N2[C@H](c2ccc(OCCO)cc2)[C@@]12C(=O)N(C(=O)OCCOC)c1ccc(C#CC3=CCCCC3)cc12,0.937
20,CC(C)NC(=O)[C@@]1(C)c2ccccc2C(=O)N(C(C)C)[C@H]1c1ccc(CO)cc1,-0.953
21,COCCOC(=O)N1C(=O)[C@@]2(c3cc(C#CC4(O)CCCCCC4)ccc31)[C@H](c1ccccc1OCCO)N1[C@H](c3ccccc3)[C@H](c3ccccc3)OC(=O)[C@H]1[C@@H]2C(N)=O,0.447
22,O=C1c2ccccc2[C@](Cc2ccccc2I)(C(=O)NCc2ccccc2)[C@H](c2ccc(CO)cc2)N1C1CCCCC1,0.106
23,COC(=O)[C@@]1(Cc2ccc(OC)cc2)[C@H]2c3cc(C(=O)N(C)C)n(Cc4ccccc4)c3C[C@H]2CN1C(=O)c1ccccc1,0.0293
24,COC(=O)[C@]1(CCS(=O)(=O)c2ccccc2)N=C(c2ccc(OCCCO)cc2)O[C@@H]1c1ccccc1CN=[N+]=[N-],0.419
25,CC(C)(C)OC(=O)CC[C@]1(C(=O)N2CCOCC2)N=C(c2ccc(OCCCO)cc2)O[C@H]1c1ccccc1,0.177

# Assay: binders of probe aFGF2 on microarray, primary screen, stem cell growth factor project, biochemical, small-molecule microarray, fluorescence 635/667 (AID 1067);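 further: measures binding of biotinylated aFGF2 protein to printed compounds on slides; z-score merges feature fluorescence and signal-to-noise across triplicate slides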
# Conditions: higher = more signal
row,Compound,composite z-score
1,O=C1O[C@@H](c2ccccc2)[C@@H](c2ccccc2)N2[C@@H](c3ccc(O)cc3)[C@]3(C(=O)Nc4ccc(C#CC5=CCCCC5)cc43)[C@@H](C(=O)N3CCN(c4ncccn4)CC3)[C@H]12,-0.0287
2,CC(C)C[C@@H]1NC(=O)[C@H]2C[C@@H](C(=O)NCCCCCC[N+](C)(C)C)[C@@H](c3cccc(OCCO)c3)N2C1=O,-0.152
3,CCOC(=O)C[C@H]1[C@H](OC(=O)c2ccccc2-c2ccccc2)[C@@H](NC(=O)c2ccc3ccccc3n2)c2cc(OCCCO)ccc2N1C(=O)c1ccc2ccccc2n1,-0.074
4,C[C@H]1C2=C3C(CC[C@H]4C(OCc5ccc(F)cc5C(F)(F)F)OC[C@](C)([C@@H]34)N(C(=O)OC(C)(C)C)C2)C(CO)C1CO (stereo not given in full),0.0506
5,CCOc1cc(C(O)C2C=CC3C(=O)N(C)C(=O)C3N2N2CCCCC2)ccc1O (stereo not given),0.0421
6,C=C(COC)/C(=C/C[C@@H](OC(=O)c1ccncc1)c1cccc(OCCO)c1)c1cnc2ccccc2c1,0.0601
7,C=C(CCCC)/C(=C/C[C@@H](OC(C)=O)c1ccc(CO)o1)c1cc(C(=O)OC)ccc1OC,-0.0985
8,CC(C)(C)OC(=O)CC[C@]1(C(=O)NCCN2CCOCC2)N=C(c2ccc(OCCCO)cc2)O[C@H]1c1ccccc1N=[N+]=[N-],0.105
9,Cc1ccc(S[C@]2(C(=O)NCC(F)(F)F)CC(=O)N(Cc3ccccc3)[C@@H]2c2ccc(CO)cc2)cc1,-0.158
10,COc1ccc(C#Cc2ccc3c(c2)[C@]2(C(=O)N3)[C@H](C(=O)N3CCc4cc(OC)c(OC)cc4C3)[C@H]3C(=O)O[C@H](c4ccccc4)[C@H](c4ccccc4)N3[C@@H]2c2ccc(O)cc2)cc1,-0.0583
11,CN1C(=O)[C@@]2(CCS(=O)(=O)c3ccccc3)N=C(c3ccc(OCCCO)cc3)O[C@H]2c2ccccc21,-0.102
12,CC(C)C(=C=CC[C@@H](O)c1ccccc1OCCO)C[C@@H](O)COCc1ccccc1,-0.072
13,COc1ccc(C(O)C2C=CC3C(=O)N(Cc4ccccc4)C(=O)C3N2n2cnnc2)c2ccccc12 (stereo not given),-0.0876
14,CCOC(=O)C[C@H]1[C@H](OC(=O)c2ccccc2-c2ccccc2)[C@@H](NC(=O)CC(C)C)c2cc(OCCCO)ccc2N1C(=O)c1ccc2ccccc2n1,-0.0463
15,C=CC[C@H](OC(=O)Nc1ccc(OC)cc1)c1ccc(O)c2ccccc12,-0.0894
16,COc1ccc(C(O)C2C=CC3C(=O)N(c4ccccc4)C(=O)C3N2Nc2ccccc2)cc1OCc1ccccc1 (stereo not given),0.206
17,O=C1NC(=O)C2C1C=CC(C(O)c1cc(C(F)(F)F)cc(C(F)(F)F)c1)N2Nc1ccc(Cl)cc1Cl (stereo not given),0.277
18,C=CCC(OC(C)=O)[C@@H]1[C@@H](N(Cc2cc3ccccc3o2)C(=O)Cc2ccc(F)cc2)c2cc(OCCCO)ccc2N1C(=O)c1ccc2ccccc2n1 (stereo not given in full),-0.0695

row,Compound,composite z-score
1,COCCOC(=O)N1C(=O)[C@@]2(c3cc(C#CC4=CCCCC4)ccc31)[C@H](c1ccc(O)cc1)N1[C@H](c3ccccc3)[C@H](c3ccccc3)OC(=O)[C@H]1[C@@H]2C(=O)Nc1nc2ccccc2s1,0.0323
2,COCCOC(=O)N1C(=O)[C@@]2(c3cc(C#CC4(O)CCCCCC4)ccc31)[C@H](C(N)=O)[C@H]1C(=O)O[C@H](c3ccccc3)[C@H](c3ccccc3)N1[C@@H]2c1ccc(O)cc1,-0.0494
3,COC(=O)[C@H](Cc1ccccc1)N1CC(/C=C/C2CC2)=C[C@@H]1[C@@H](O)Cc1ccccc1,-0.0093
4,C=C(/C(=C/C[C@@H](OC(=O)c1ccncc1)c1ccccc1OCCO)c1cc(C(=O)OC)ccc1OC)C(C)C,-0.0352
5,COc1cc(CO)cc(I)c1O[C@H]1C=C(C(=O)NCCO)C[C@@H](N(Cc2ccc(F)cc2)C(=O)C2CCCO2)[C@@H]1O (stereo not given in full),-0.057
6,NC(=O)NCC#Cc1ccc2c(c1)[C@]1(C(=O)N2)[C@H](c2ccc(O)cc2)N2[C@H](c3ccccc3)[C@H](c3ccccc3)OC(=O)[C@H]2[C@@H]1C(=O)Nc1nc2ccccc2s1,-0.0222
7,CCOC(=O)C1=CC[C@@H](c2cc(Cl)ccc2Cl)N(S(=O)(=O)c2ccc(C)cc2)[C@H]1c1ccc(OC)cc1,0.259
8,COc1ccc(NN2C(C(O)c3ccccn3)C=CC3C(=O)N(C4CCCCC4)C(=O)C32)cc1 (stereo not given),0.0944
9,COc1ccc([Si](C)(C)[C@H]2[C@H](CCO)O[C@@]3(C(=O)N(Cc4cccc(N5CCCCC5=O)c4)c4ccccc43)[C@@H]2C)cc1,-0.081
10,CCCC[C@@H]1C[C@H]1[C@@H](NC(=O)c1cccnc1)c1ccc(-c2ccccc2)cc1,-0.124
11,C=CCNC(=O)[C@@H]1[C@H]2C(=O)O[C@H](c3ccccc3)[C@H](c3ccccc3)N2[C@H](c2ccc(OCCO)cc2)[C@@]12C(=O)N(C(=O)OCCOC)c1ccc(C#CC3=CCCCC3)cc12,0.0524
12,CC(C)NC(=O)[C@@]1(C)c2ccccc2C(=O)N(C(C)C)[C@H]1c1ccc(CO)cc1,-0.153
13,COCCOC(=O)N1C(=O)[C@@]2(c3cc(C#CC4(O)CCCCCC4)ccc31)[C@H](c1ccccc1OCCO)N1[C@H](c3ccccc3)[C@H](c3ccccc3)OC(=O)[C@H]1[C@@H]2C(N)=O,0.0038
14,O=C1c2ccccc2[C@](Cc2ccccc2I)(C(=O)NCc2ccccc2)[C@H](c2ccc(CO)cc2)N1C1CCCCC1,-0.0291
15,COC(=O)[C@@]1(Cc2ccc(OC)cc2)[C@H]2c3cc(C(=O)N(C)C)n(Cc4ccccc4)c3C[C@H]2CN1C(=O)c1ccccc1,-0.0066
16,COC(=O)[C@]1(CCS(=O)(=O)c2ccccc2)N=C(c2ccc(OCCCO)cc2)O[C@@H]1c1ccccc1CN=[N+]=[N-],0.0794
17,CC(C)(C)OC(=O)CC[C@]1(C(=O)N2CCOCC2)N=C(c2ccc(OCCCO)cc2)O[C@H]1c1ccccc1,-0.0601
